These results are taken from PubChem BioAssay AID2284205 (EPA ToxCast).

The assay has as its target Peroxisome proliferator-activated receptor gamma (Homo sapiens) (UniProt P37231). Nature of the assay: ERF_TW_NR_hPPARG: Eurofins (ERF) Nuclear Receptor (NR) Radioligand Binding LeadHunter Assay for human Peroxisome Proliferator-activated Receptor gamma (PPARg) Agonism, conducted at Taiwan lab site. The procedure: ERF_TW_NR_hPPARG is a biochemical, single-readout assay that uses extracted gene-proteins in a cell-free assay. Measurements were taken 24 hour after chemical dosing in a 96-well plate. See PPARgamma Human NHR Binding (Agonist Radioligand) Assay, Panlabs.ERF_TW_NR_hPPARG is an assay component calculated from the ERF_TW_NR_hPPARG assay. It is designed to measure radioligand binding using a type of binding reporter as detected by scintillation counting with radiometry technology.Data from the assay component ERF_TW_NR_hPPARG was analyzed at the assay endpoint, ERF_TW_NR_hPPARG, in the positive analysis fitting direction relative to DMSO as the negative control and baseline of activity. Using a type of binding receptor, gain-of-signal activity can be used to understand changes in binding receptor as they relate to gene PPARG.To generalize the intended target to other relatable targets, this assay endpoint is annotated to the nuclear receptor intended target family, where the subfamily is non-steroidal.
Human recombinant PPARgamma-LBD expressed in insect cells are used in modified Tris-HCl buffer pH 7.2. A 0.03 ug aliquot is incubated with 5 nM [3H]Rosiglitazone and 1 ug anti-GST antibody for 24 hours at 4C. Non-specific binding is estimated in the presence of 10 uM rosiglitazone. Receptors are counted to determine [3H]Rosiglitazone specifically bound. […]

Active and inactive are the calls of the source. How the source made its calls: active means hit-call score of the fitted dose curve at least 0.9, where 1 is the maximum; inactive means score below 0.9.

Sequence of Peroxisome proliferator-activated receptor gamma (Homo sapiens) (P37231 whole entry, looked up): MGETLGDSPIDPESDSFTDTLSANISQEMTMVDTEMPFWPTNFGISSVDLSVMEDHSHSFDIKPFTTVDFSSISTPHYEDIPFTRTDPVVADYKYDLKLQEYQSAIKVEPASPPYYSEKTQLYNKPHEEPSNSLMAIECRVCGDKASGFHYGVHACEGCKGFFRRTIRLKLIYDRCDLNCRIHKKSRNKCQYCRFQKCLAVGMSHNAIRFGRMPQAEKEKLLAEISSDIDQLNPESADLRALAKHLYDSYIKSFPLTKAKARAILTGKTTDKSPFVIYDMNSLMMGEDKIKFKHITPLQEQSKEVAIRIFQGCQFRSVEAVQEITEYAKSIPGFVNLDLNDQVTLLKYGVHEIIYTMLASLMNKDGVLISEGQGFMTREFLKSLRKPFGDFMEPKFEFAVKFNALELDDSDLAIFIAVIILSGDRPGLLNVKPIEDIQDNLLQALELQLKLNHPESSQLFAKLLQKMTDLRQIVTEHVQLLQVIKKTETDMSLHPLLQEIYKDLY

Take `COC(=O)C(F)(F)C(F)(F)OC(F)(C(F)(F)F)C(F)(F)OC(F)=C(F)F` (configuration not stated): the concentration at half-maximal activity (AC50) was 3.72 µM (active).
In the case of `O=C(O)C(F)(F)C(F)(F)C(F)(F)C(F)(F)C(F)(F)C(F)(F)C(F)(F)C(F)(F)F`, the concentration at half-maximal activity (AC50) was 18.6 µM (active).

Usually AC50 stands for the concentration giving half of the maximal activity seen.
